# DAX1 inh-1 – NR0B1 (DAX1) inhibition; P51843; HEK293 Gal4-DAX1 luciferase reporter, luminescence; inhibition, % at 6.75 µM; actives 0.99% (n = 340,000); AID 504766;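 active = inhibition above the mean over all tested compounds plus 3 SD, cut at about 4.2% in these data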;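 note: 0% = DAX1-transfected cells with DMSO and 100% = empty-vector control cells with DMSO; inhibition shows as a rise in luminescence from relieved DAX1 repression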
# Target sequence (P51843 207-470 limits assumed): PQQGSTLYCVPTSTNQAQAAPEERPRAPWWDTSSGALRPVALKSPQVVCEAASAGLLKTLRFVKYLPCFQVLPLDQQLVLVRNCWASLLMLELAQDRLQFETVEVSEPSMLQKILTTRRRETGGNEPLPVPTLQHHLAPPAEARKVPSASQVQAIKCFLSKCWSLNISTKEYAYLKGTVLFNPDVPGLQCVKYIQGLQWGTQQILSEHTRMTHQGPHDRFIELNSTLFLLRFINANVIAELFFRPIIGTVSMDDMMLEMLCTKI
# ssDAF12 agonist – activators of S. stercoralis DAF-12 nuclear receptor | HEK293 ssDAF-12/GRIP1 lit1-tk-luc reporter, luminescence; % of 3 µM dafachronic acid response | activation, % at 6.8 µM | actives 1% (n = 370,000) | AID 652126;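 active = activation above the mean over all tested compounds plus 3 SD, cut at about 0.9% in these data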;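 note: 0% = DMSO-only wells and 100% = 3 µM delta7-dafachronic acid wells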
# AHR act – activators of human aryl hydrocarbon receptor. AHR-responsive luciferase reporter cells, luminescence. activation, % at 5 µM. actives 2.5% (n = 320,000); in the data active = activation above about 47%;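 note: 0% = vehicle wells and 100% = reference agonist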
# hgDAF-12 ag – activates the H. glycines DAF-12 receptor ligand-binding domain; actives 1.8% (n = 370,000); AID 687014; HEK293 GAL4-hgDAF12 UAS-luciferase reporter, agonist luminescence; normalized to butyrate control; activation, % at 6.8 µM;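 active = activation above a cutoff set at the mean of all screened compounds plus 3 SD, cut at about 10% in these data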;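 note: 0% = DMSO wells and 100% = sodium butyrate wells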
# DAX1 inh-2 – blocks DAX1 repression of SF-1 activated StAR promoter. AID 652010. HEK293T StAR-luciferase reporter, SF-1/DAX-1 repression relief. actives 1.1% (n = 370,000). inhibition, % at 6.8 µM;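 active = inhibition above the mean over all tested compounds plus 3 SD, cut at about 3.6% in these data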;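 note: 0% = DAX-1 cells with DMSO and 100% = cells lacking DAX-1 with DMSO; higher inhibition means more luminescence from relief of DAX-1 repression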
# hcDAF-12 act – H. contortus DAF-12 activation, primary screen; activation, % at 6.8 µM; AID 652067; actives 1.4% (n = 370,000); HEK293 hcDAF-12 lit1-tk-luc reporter, luminescence; 0% DMSO, 100% Δ7-dafachronic acid;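 active = activation above the mean of all tested compounds plus 3 SD, cut at about 5.5% in these data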;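 note: 100% = response to 3 µM Δ7-dafachronic acid high control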
# The depositor's hits bear a star; · = no result shown. Only some compounds are listed: those with a hit (about 5.7% of all), similar ones and a draw of the others.
SMILES,DAX1 inh-1,ssDAF12 agonist,AHR act,hgDAF-12 ag,DAX1 inh-2,hcDAF-12 act
Cc1[nH]n(-c2ccccc2)c(=O)c1/C=N/Nc1nncc(-c2ccccc2)n1,-3,-1,53*,-6,-3,-1
CCC(C)(C(=O)NC1CCCC1)N(C(=O)c1ccccn1)c1ccccc1 (stereo not drawn),0,-1,-3,2,0,-2
CC(=O)Nc1ccccc1NC(=O)c1cc(C)ccc1C,1,-1,1,5,0,0
COc1ccc(C(=O)OCCc2ccc(O)cc2)cc1,2,0,-2,12*,1,3
O=C1CCC(c2ccc(-n3ccnc3)cc2)=NN1,1,-1,67*,0,0,1
CC(O)CN=c1cc(-c2ccccc2)oc2ccc(Cl)cc12 (stereo not drawn),0,-1,7,11*,1,4
Cc1ccc(Nc2nc(N)c([N+](=O)[O-])c(NCc3ccco3)n2)cc1C,0,-1,64*,9,1,0
CC1=NN(C(=O)c2ccccc2F)C(O)(c2ccc(Cl)cc2)C1 (stereo not drawn),6.2*,-1,1,6,1,2
COc1ccccc1CNC(=O)C1CCC(=O)N(CCCN2CCCC2=O)C1 (stereo not drawn),2,-1,1,-1,0,1
O=C(COC(=O)CSc1ccc([N+](=O)[O-])cc1)NCc1cccs1,1,-1,3,4,2,0
Cc1cc(C)nc(S/C=C/C(=O)c2ccccc2F)n1,6.2*,-2,-3,0,1,-1
CCCC(=O)Nc1nc2ccc(C(=O)OCC)cc2s1,3,-1,6,4,0,0
COc1cc(/C=N/Nc2nc(C)cc(C)n2)ccc1O,1,-1,·,0,1,1
CC(C)OC(=O)c1ccc(NC(=O)c2ccccc2)cc1,0,-1,0,5,2,-1
COC(=O)C1CCc2c(ccc3c2CCCC3)C1=O (stereo not drawn),4.4*,-1,·,6,4.3*,1
COc1ccccc1/C=N/Nc1cc(C)nc(N2CCOCC2)n1,1,-2,51*,-1,0,-1
COc1cc2c(cc1C=O)OC(C)C2 (stereo not drawn),0,-1,1,0,0,-2
CC1CCN(c2ccccc2NC(=O)c2ccc(Br)o2)CC1,0,1.0*,1,8,0,-1
Cc1ccc(NCc2nnc(SCC(N)=O)n2CC2CCCO2)c(C)c1 (stereo not drawn),5.5*,-1,6,2,0,-1
COCC(=O)Nc1nc2ccccc2s1,2,0,21,6,1,6.0*
CC(C)Cc1cc(C(=O)Nc2cc(Cl)ccc2Cl)no1,0,-1,16,0,0,6
C=CCn1c(NC(=O)c2ccco2)nc2ccccc21,0,-1,68*,2,0,1
Cn1c(-c2ccsc2)c(-c2cccs2)c2cc(Br)ccc21,1,-1,63*,1,0,1
C=CCN1C(=O)S/C(=C\c2ccc(N3CCOCC3)cc2C)C1=O,4.2*,-1,-1,6,1,1
C[N+](C)(C)CC(=O)N1CCN(c2ccc3ccccc3n2)CC1,0,-1,·,-1,1,0
SMILES,DAX1 inh-1,ssDAF12 agonist,AHR act,hgDAF-12 ag,DAX1 inh-2,hcDAF-12 act
CC(C)CC1NC(=S)N(C2CCCCC2)C1=O (stereo not drawn),1,0,6,0,-1,1
NC(=O)C1CCCN(Cc2ccc3ccccc3c2)C1 (stereo not drawn),5.1*,-1,1,-2,-1,-1
O=S(=O)(c1ccc(F)cc1)N1CCC(n2cnc3ccccc32)CC1,-1,-1,0,1,0,1
COc1ccc(CNC(=O)C2CCCN(C(=O)Nc3ccc(OC)cc3)C2)cc1 (stereo not drawn),0,-1,-3,1,0,-2
COC(=O)[C@]12CCCCC=C1N(Cc1ccco1)C(=O)[C@H](CC(=O)NCc1ccccc1)C2,·,-2,·,4,1,-2
O=[N+]([O-])c1ccc2nc(-c3ccccc3)n(OCc3ccc(Cl)cc3)c2c1,2,-1,38,7,2,2
CC(C)(C)c1cc(N2CCOCC2)n2ncc(-c3ccccc3)c2n1,1,0,0,-1,0,1
O=C(Nc1nc2ccccc2[nH]1)c1ccc(Cl)cc1,-3,0,44,10,1,5.8*
CN1C(=O)c2ccc(C(=O)NC3CCCCC3)cc2C1=O,2,1.0*,-1,2,-1,0
COc1ccc(Cl)cc1Nc1cc(C)nc2nc(C)nn12,1,-1,71*,-2,0,-2
COc1ccc2nc(NC(=O)c3ccccc3-c3ccccc3C(=O)O)sc2c1,4,0,-1,-2,0,-2
O=C(O)c1cccc(NC(=O)c2cccc(S(=O)(=O)N3CCc4ccccc43)c2)c1,4.6*,-1,7,-2,-1,-2
O=[N+]([O-])c1cc(-c2ncccn2)cs1,-1,-1,-2,1,0,1
O=c1c2ccccc2nc(/C=C/c2ccc(O)cc2)n1CCc1ccccc1,-3,-2,72*,1,-2,-4
CCn1c(-c2ccc(N(C)C)cc2)nc2ccccc21,-1,0,54*,3,-1,4
CCOC(=O)c1c(-n2cccc2)sc2c1CCCC2=O,-1,-1,-6,-2,-1,-2
COc1cccc(/C=N/NC(=O)c2c(C)nc3ccc(Br)cn23)c1,6.4*,-1,20,3,2,0
COc1ccc2ccccc2c1CN1CCN(c2ncc(Cc3ccccc3)cn2)CC1,·,-1,·,-4,0,0
Cc1[nH]c2ccccc2c1/C=N/Nc1ccccc1[N+](=O)[O-],0,0.9*,29,4,0,5
CCC(=O)Nc1ccc(-c2csc(NNC(C)=O)n2)cc1,0,0.9*,5,2,0,1
CC(=O)Nc1cccc(N)c1,0,-1,4,1,2,1
O=C(Nc1ccc(N2CCOCC2)cc1N1CCOCC1)c1ncoc1-c1cccc(F)c1,0,-1,5,2,0,2
O=C1CSC(c2ccccn2)N1c1ccc(C(F)(F)F)cc1 (stereo not drawn),0,-2,8,-2,0,1
CC1CCN(CCc2nc3cc(NC(=O)COc4ccc(Cl)cc4)ccc3n2C)CC1,0,-2,-4,-6,0,-4
COc1ccc(N=Nc2ccc(N)nc2N)cc1,4.6*,0,8,11*,3,5
